Reference: paper PMC7819943, “Rice protein-binding microarrays: a tool to detect cis-acting elements near promoter regions in rice”
Whole data set: some 35,000 sequences, median “fluorescence intensity (a.u.)” near 10,000, cut for the highest 2% near 52,000. Only a selection was taken, and the highest values are over-represented in it overall.

What follows are sequences tested against T1, OsWOX13 (Oryza sativa, UniProt Q5QMM3 1-267) (assay: protein-binding microarray (RPBM); PBS, 2% BSA, 51.3 ng/ul salmon testes DNA, 50 uM zinc acetate, 200 nM TF, 25 C, 1 h; high values mean tight binding). Conditions: protein: recombinant; tags: N-terminal polyhistidine and DsRed monomer fusion (pET32a); label: CyDye5-dUTP incorporated in the synthesized complementary strand; 3' TTTTT single-stranded linker to array surface; dsDNA, one strand shown.
T1 sequence: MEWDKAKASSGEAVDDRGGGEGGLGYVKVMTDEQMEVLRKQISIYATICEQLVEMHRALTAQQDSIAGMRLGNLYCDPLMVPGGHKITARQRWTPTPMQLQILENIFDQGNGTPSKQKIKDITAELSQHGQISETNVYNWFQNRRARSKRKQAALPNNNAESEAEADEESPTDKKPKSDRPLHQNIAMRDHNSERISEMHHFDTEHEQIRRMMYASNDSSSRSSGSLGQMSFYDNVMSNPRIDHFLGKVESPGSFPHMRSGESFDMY
Summary of the method: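 A custom Agilent array was converted to double-stranded form by primer extension with Cy5-dUTP and blocked with 2% BSA. Protein at 200 nM in PBS with 2% BSA, salmon testes DNA and 50 µM zinc acetate was applied for 1 h at 25 °C, followed by washing. The proteins were polyhistidine–DsRed N-terminal fusions of transcription factors, expressed in E. coli BL21-CodonPlus and Ni–NTA-purified. The binding signal is per-feature fluorescence intensity (arbitrary units) from an Axon 4000B scanner.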

Sequence	binding signal
GTGAATTTGATAGGGCGATAAGGATAATAAACAAGAACATCGGAGTCACCTAGTGCAG	3540 fluorescence intensity (a.u.)
ACTAATTTGGTATTATAACTGTTGCTAATTATTCTATAAACGGAGTCACCTAGTGCAG	21700 fluorescence intensity (a.u.)
CCACCGTGATTTTCGCTCCCATCACCGCGCGAGGACTCCGCGGAGTCACCTAGTGCAG	3320 fluorescence intensity (a.u.)
GAAGGATTGAGATATGATTGATTATTATATCATATACTCTCGGAGTCACCTAGTGCAG	55000 fluorescence intensity (a.u.)
CACTATTAATTGTGCTTAGAGCAAGTTTAATAGTGTAGCCCGGAGTCACCTAGTGCAG	9860 fluorescence intensity (a.u.)
ATGATTGCCGTATGATATGTGATACGAAAGAGTTGGGGATCGGAGTCACCTAGTGCAG	32700 fluorescence intensity (a.u.)
CTGGACTGTCAAATCAAGGAGGATTGCGTACTAATCATGTCGGAGTCACCTAGTGCAG	9940 fluorescence intensity (a.u.)
CTATAATTTCTGGTTACGGTGGTGACAAGTCATGTGGGCTCGGAGTCACCTAGTGCAG	13900 fluorescence intensity (a.u.)
TCAAAATTGGAAGTTTTGTTGAAATTGAAACAATGTGATGCGGAGTCACCTAGTGCAG	19500 fluorescence intensity (a.u.)
CTGATGATTCACCCATGATCGATTGCTCGATCCGTTTAAGCGGAGTCACCTAGTGCAG	3710 fluorescence intensity (a.u.)
AATAACTGATAAAAGATATATGATTTTGGAGAAATGTGTGCGGAGTCACCTAGTGCAG	26100 fluorescence intensity (a.u.)
TTAGATTGGGACAGTACGTAGGAATTGGTTGATTTCCGGGCGGAGTCACCTAGTGCAG	16300 fluorescence intensity (a.u.)
AGTTACTAATTGATTCAGATGCATGGCAGTATAATTGTCTCGGAGTCACCTAGTGCAG	44900 fluorescence intensity (a.u.)
GTTTATGTTAGTGCTAGTGATTAGTACTTAAACATTCAGACGGAGTCACCTAGTGCAG	4010 fluorescence intensity (a.u.)
AATCCTAATTATAAGATTTAAGACCTTTCTCTTCACTTCACGGAGTCACCTAGTGCAG	9800 fluorescence intensity (a.u.)
CGAGCTTTAATCAATTAATCTGGAGTTTAGTGAATATATTCGGAGTCACCTAGTGCAG	9200 fluorescence intensity (a.u.)
TAGATGATTATTATGATAGGATTGATTTGTTTAGAGTCTTCGGAGTCACCTAGTGCAG	46100 fluorescence intensity (a.u.)
TATATATATATATATATATATATATATATATATATAGACACGGAGTCACCTAGTGCAG	7880 fluorescence intensity (a.u.)
GGCAAATTGTCAAGGTTAACCGTAAATCTACAGTGCCAATCGGAGTCACCTAGTGCAG	15500 fluorescence intensity (a.u.)

Sequence	binding signal
TGGAAATTGATGGAGGATGATCTGCAATTAGAAAGAAGAACGGAGTCACCTAGTGCAG	29700 fluorescence intensity (a.u.)
CTGATTAACTCTTCAATCAAATCCCTAACTTGAGTGCATGCGGAGTCACCTAGTGCAG	57200 fluorescence intensity (a.u.)
TCGAATTTGATCAGTAGCTTAATTATACTTTAGTACTACCCGGAGTCACCTAGTGCAG	10600 fluorescence intensity (a.u.)
GCAATTTGATTTGGCCTGTATATTATTATGTGCAGGGTTCCGGAGTCACCTAGTGCAG	13800 fluorescence intensity (a.u.)
TTTTAATTACTGATCTTCTTACAATTGCTTTTATGCTGTCCGGAGTCACCTAGTGCAG	19700 fluorescence intensity (a.u.)
GTACATTTTAATGATTATATTATGATGATGAAAATTGTATCGGAGTCACCTAGTGCAG	15300 fluorescence intensity (a.u.)
TTAATTAGATGCTCATATAAATATGGTGAAACCTGCATGCCGGAGTCACCTAGTGCAG	21500 fluorescence intensity (a.u.)
AAATTACTAATTTACCTATAATTAGTTGGACTCTAGCTCTCGGAGTCACCTAGTGCAG	37600 fluorescence intensity (a.u.)
TAAGGTGCAGATTGATTTGCCATCCCAGAGCAGCAGCTTGCGGAGTCACCTAGTGCAG	29500 fluorescence intensity (a.u.)
CCATGTGATTGACGATGCTCTTATTAACTTCTAACTTGACCGGAGTCACCTAGTGCAG	47000 fluorescence intensity (a.u.)
CAGTGTGATTGACTGTTGAGGCGGAGTCGGAGCTGCTTGTCGGAGTCACCTAGTGCAG	50900 fluorescence intensity (a.u.)
GTTGTATGATTGACACTAGATCGAGAAAAGGTGCGACAAACGGAGTCACCTAGTGCAG	23500 fluorescence intensity (a.u.)
AGATAATTTAATTGTTAACCATGTATGGCTGTAAGGGTATCGGAGTCACCTAGTGCAG	43900 fluorescence intensity (a.u.)
GACCTTATTTGCATTGATTGACCTTATTTGCATTGATTTTCGGAGTCACCTAGTGCAG	19600 fluorescence intensity (a.u.)
TCGAAAGTAATTAGTACTAGATTGATTGTCAGTTCAGTCTCGGAGTCACCTAGTGCAG	53100 fluorescence intensity (a.u.)
ACTTGTTGAAAATTGATTGCTTTGTTGTTGTAGTGTTTACCGGAGTCACCTAGTGCAG	23600 fluorescence intensity (a.u.)
TCCCATTGATTTGATCCAGCTAATTAATTAATTCGATCCACGGAGTCACCTAGTGCAG	49900 fluorescence intensity (a.u.)
ATTTTAATTTTAATTATTAATACTCCATTAGCATTTAGTTCGGAGTCACCTAGTGCAG	18200 fluorescence intensity (a.u.)
ACTAATGATGGATTAATTAGGCTTAATATATTCATCTCGCCGGAGTCACCTAGTGCAG	58100 fluorescence intensity (a.u.)

Sequence	binding signal
CCTCTTGATTGATTGCTCGGTCGACTGATTGCTTCTTACACGGAGTCACCTAGTGCAG	65000 fluorescence intensity (a.u.)
GTAATTAACAGCAATCAGCAAGTGGCCTAATTGCCAACCTCGGAGTCACCTAGTGCAG	56700 fluorescence intensity (a.u.)
CTTGATTGACGACCATCTCGTGGTTACCAATTCCATCACCCGGAGTCACCTAGTGCAG	60000 fluorescence intensity (a.u.)
TTTCAGCACATCATTCCAATTTCAATCATATTTCCAAACTCGGAGTCACCTAGTGCAG	4200 fluorescence intensity (a.u.)
CTTGATTGTTCTTTCTTGCTCAAATGCCGGCCTGTGTTGGCGGAGTCACCTAGTGCAG	53200 fluorescence intensity (a.u.)
AACTAACAGATTATTCTATGTCGGTTTATTATAATCCAACCGGAGTCACCTAGTGCAG	15700 fluorescence intensity (a.u.)
ACTTGTATATTTGTGGATTGATACATTACATATTGATCTACGGAGTCACCTAGTGCAG	5160 fluorescence intensity (a.u.)
AGCCTAATTAATCCGTCATCAGCAAATGTTTATTGTAGCACGGAGTCACCTAGTGCAG	29700 fluorescence intensity (a.u.)
TCCTGTAACAGAATTGGAAAACCCAATCTGGCGACGGCTGCGGAGTCACCTAGTGCAG	9790 fluorescence intensity (a.u.)
ATTTCTTTAATTAATTAATTAATTAACATATATATCCCTTCGGAGTCACCTAGTGCAG	60600 fluorescence intensity (a.u.)
TTTAATTGTATTAACACTCGTGAGAATGATACATGAGATCCGGAGTCACCTAGTGCAG	29000 fluorescence intensity (a.u.)
AATTGGCTTGGCTAATTAATTACTCCATTTGCGAACATGGCGGAGTCACCTAGTGCAG	4010 fluorescence intensity (a.u.)
TTAAAATTGATTTTAGGGGATTTTCATCTGAGCTTATGTTCGGAGTCACCTAGTGCAG	55800 fluorescence intensity (a.u.)
GGTTAATTTGACATAAACAGCGTCAGAAATGTAGTTCATGCGGAGTCACCTAGTGCAG	57900 fluorescence intensity (a.u.)
TCAATCAATCAATTAATTAGTAATTCAAAGTACTAAACACCGGAGTCACCTAGTGCAG	40200 fluorescence intensity (a.u.)
CCTGATTTCCTCCTTTCAGTGAAGTGTTAAACCCTAGCTACGGAGTCACCTAGTGCAG	21500 fluorescence intensity (a.u.)
CAGATATAAATTGAGCGACTTCCAGAGTGATCAGCACTACCGGAGTCACCTAGTGCAG	7440 fluorescence intensity (a.u.)
GGTGTCTTGATTGATATGATTTAAATTATTCTTGGTCTTGCGGAGTCACCTAGTGCAG	58500 fluorescence intensity (a.u.)
TTGATAATTGGGCACCTATGCCCGACACATAAAACACACTCGGAGTCACCTAGTGCAG	22200 fluorescence intensity (a.u.)
